Sampled rows, rich in hits. Any-hit rate of the full collection: about 19%.
HepG2 tox = qHTS for Inhibitors of TGF-b: Cytotox Counterscreen. HepG2 CAGA-GFP viability, ATP luminescence, 18 h. Potency, µM (doses to about 46.1 µM), without a hit: top-dose activity change, negative = cytotoxicity, most hits filed as cytotoxic. hit rate 0.76% among 410,000. AID 588856, 2011; note: potency is the fitted concentration of half-maximal effect
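CellTiter-Glo luminescence gave cytotoxicity after 18 hours at 37 degrees C. The cells were HepG2 CAGA-GFP in 1% FBS DMEM, stimulated with 500 pg/mL TGF-beta after compound addition. %Activity was normalised to no-cell wells (complete cell-killing) and DMSO (no toxicity), and curves were fitted and classified.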
TGFb SMAD3 inh = qHTS for Inhibitors of TGF-b | HepG2 CAGA-GFP TGF-b/SMAD3 reporter, GFP fluorescence, 18 h; TGF-beta stimulated, 500 pg/mL final | Potency, µM (top dose mostly 46.1 µM), without a hit: at the highest dose activity, negative = inhibition, most hits filed as inhibitors | hit rate 1.2% among 410,000; note: potency is the fitted concentration of half-maximal effect; % is set by controls: 0 for no effect and ±100 for the full control effect; nearly all actives have a fitted effect of over 65% in size
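HEPG2 CAGA-GFP, 1000 cells/well; 2 h settle, 37 C; cpd via pin tool; TGF-b 500 pg/mL final; 18 h, 37 C; GFP imaging ex488/em500-530; %Activity normalised to -TGF-b and +DMSO controls; CRC fit, curve class.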
S-ASM inh = Inhibitors of Secretory Acid Sphingomyelinase (S-ASM): qHTS | hit rate 0.006% among 340,000 | placental ASM, HMU-PC fluorogenic substrate, 60 min | Sphingomyelin phosphodiesterase (Homo sapiens), P17405 | Potency, µM (top dose mostly 57.5 µM), inactives show at the highest dose activity change, negative = inhibition, hits mostly inhibitors; note: potency is the fitted concentration of half-maximal effect
Target sequence (P17405 47-631 limits assumed): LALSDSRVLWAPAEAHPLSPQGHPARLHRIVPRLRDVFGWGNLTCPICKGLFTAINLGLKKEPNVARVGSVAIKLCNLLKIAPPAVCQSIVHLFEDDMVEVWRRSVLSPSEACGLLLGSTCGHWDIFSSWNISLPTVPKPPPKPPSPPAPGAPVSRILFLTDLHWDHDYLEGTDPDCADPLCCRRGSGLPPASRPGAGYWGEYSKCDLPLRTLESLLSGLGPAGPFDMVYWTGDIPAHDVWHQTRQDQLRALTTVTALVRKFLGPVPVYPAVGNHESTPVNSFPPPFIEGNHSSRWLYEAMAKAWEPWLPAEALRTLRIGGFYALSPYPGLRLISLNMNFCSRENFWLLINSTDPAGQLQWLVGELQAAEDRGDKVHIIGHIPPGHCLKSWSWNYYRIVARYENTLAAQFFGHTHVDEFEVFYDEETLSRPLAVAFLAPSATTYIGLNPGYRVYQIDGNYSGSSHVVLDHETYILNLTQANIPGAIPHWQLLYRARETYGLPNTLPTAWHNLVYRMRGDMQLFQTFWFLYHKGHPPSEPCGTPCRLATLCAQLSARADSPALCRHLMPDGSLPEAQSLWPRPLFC
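Steps: dispense placental human ASM, pin compound, wait 10 min at room temperature, add HMU-PC0 substrate at 9 uM final, incubate 60 min at 37 °C, add stop solution raising pH to 10, read fluorescence.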
DT40 TDP1 CPT = qHTS for Inhibitors of human tyrosyl-DNA phosphodiesterase 1 (TDP1): qHTS in cells in presence of CPT; chicken DT40 Tdp1-/-;hTDP1 cells + 20 nM CPT, ATP luminescence, 48 h; Potency, µM (titrated, usually from 46.2 µM), inactives show at the highest dose activity change, negative = growth inhibition, usual class: inhibitors; hit rate 12% among 420,000; note: potency is the fitted concentration of half-maximal effect; % is set by controls: 0 for no effect and ±100 for the full control effect; nearly all actives have a fitted effect of over 55% in size
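Cell growth measured by CellTiter-Glo luminescence after a minimum 48 h, 37 C compound exposure with 20 nM CPT in Tdp1-knockout DT40 cells stably expressing hTDP1, seeded 400/well; qHTS titration format.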
DT40 TDP1 no CPT = qHTS for Inhibitors of human tyrosyl-DNA phosphodiesterase 1 (TDP1): qHTS in cells in absence of CPT; DT40 Tdp1-/- hTDP1 cells, no CPT, ATP luminescence, 48 h; Potency, µM (top dose mostly 46.2 µM), inactives show at the top dose activity change, negative = growth inhibition, usual class: inhibitors; hit rate 15% among 420,000; note: potency is the fitted concentration of half-maximal effect; % is set by controls: 0 for no effect and ±100 for the full control effect; nearly all actives have a fitted effect of over 55% in size
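Growth kinetics read by CellTiter-Glo luminescence after ≥48 hr at 37 °C. Cells: DT40 Tdp1-/- stably carrying human TDP1, 400 per well, compound exposure in the absence of CPT (DMSO vehicle).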
IL-1B inflam inh = qHTS for Inhibitors of Inflammasome Signaling: IL-1-beta AlphaLISA Primary Screen; THP-1 LPS/ATP IL-1B secretion, AlphaLISA, 16 h; active compounds read low; hit rate 4.7% among 360,000; activity change, % at 57.5 µM; in the data active = activity change below about -50%; inconclusive = mostly about -30% to -49%; note: % is set by controls: 0 for no effect and ±100 for the full control effect
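THP-1 cells pretreated 1 hr with compounds (up to 57.5 uM final), then stimulated with LPS (250 ng/mL final) plus ATP (1.25 mM final); secreted IL-1B measured by AlphaLISA after 16 hr, decreased signal indicating inhibition.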
* = called active by the depositor; i = inactive; ? = inconclusive; . = no result shown. Unless noted, calls come from the whole dose curve; as a rule, active = well fitted curve in the direction sought with a large enough effect; inconclusive = small, poorly fitted or top-dose-only effect, or another doubt; inactive = no such curve, though single readings can be large; an effect the other way counts as inactive or inconclusive.

SMILES	HepG2 tox	TGFb SMAD3 inh	S-ASM inh	DT40 TDP1 CPT	DT40 TDP1 no CPT	IL-1B inflam inh
COc1cc(O)c(C(C)=O)c(CC(=O)O)c1	-2%	-13%	-2%	-1%	-12%	-6
CCn1c(C)c(C(=O)c2ccccc2)c(C#N)c1C(=O)O	-17%	?	-2%	?	0%	32
COc1ccccc1OCC(=O)N1CCCC(Nc2ccc(C)c(C)c2)C1 (centres undefined)	-8%	7%	2%	?	-16%	-14
CC(C)(C)OC(=O)N1CCC(c2c(C(=O)N3CCN(C4CCCCC4)CC3)cnn2-c2ccc(F)cc2)CC1	-4%	5%	9%	-18%	10%	6
CCOc1ccc2nc(N3CCC(C(=O)NC4CCCCC4)CC3)sc2c1	-18%	-19%	2%	?	?	21
CC(NC(=O)CN(c1ccccc1F)S(C)(=O)=O)c1ccccc1 (centres undefined)	7%	-1%	0%	9%	0%	14
CCOc1ccccc1CNC(=O)c1cc(-c2ccc(C)c(C)c2)nc2ccccc12	-17%	-25%	.	21µM*	?	.
c1ccc2c(c1)ncn2CCC1CCCCC1	-49%	-8%	2%	26µM*	21µM*	-1
Fc1cccc(CSc2ncnc3c2ncn3C2CCCCO2)c1 (centres undefined)	11%	-1%	0%	?	?	-11
N#Cc1ccc(-c2nc3ccc(Cl)cn3c2Cc2cccc(F)c2)cc1	-25%	-3%	.	?	?	0
N#C/C(=C/c1ccc(N2CCOCC2)o1)c1ccc(Br)cc1	-47%	166%	?	9.2µM*	15µM*	-106*
O=C(COc1ccc(F)cc1)N/N=C/c1cccc2cccnc12	-4%	4%	-4%	21µM*	16µM*	164
CCOC(=O)c1ccc(NC(=O)CCc2c(C)n(CC)c3cc(-c4ccccc4OC)nn3c2=O)cc1	1%	11%	.	12%	-12%	.
COc1ccc(-c2csc(NC(=S)NC(=O)c3ccc(S(=O)(=O)N(C)C)cc3)n2)cc1OC	-16%	5%	-1%	?	?	29
CC(C)(C)N1C(=O)Cc2c1nc(N)c1c(N)nc(N3CCCCC3CO)c(C#N)c21 (centres undefined)	-28%	-30%	433%	21µM*	18µM*	-27
C/C(=N/NC(=O)c1ccccn1)c1ccc(O)cc1	-3%	5%	5%	-2%	-9%	-14
O=C(CNC(c1ccccc1)c1ccccc1)Nc1ccccc1-c1ccccc1	9%	-28%	-5%	?	18µM*	16
COc1ccc(/C=N/NC(=O)c2nc(-c3ccccc3)cc(-c3ccccc3)n2)cc1	18%	19%	-10%	?	26µM*	-80*
COc1ccc(OC)c(S(=O)(=O)NCC(=O)NC2CCCCCC2)c1	1%	6%	3%	-2%	-6%	43
CN(C)C(C(=O)Nc1cc(Cl)cc(Cl)c1)c1ccccc1 (centres undefined)	-14%	4%	4%	-3%	?	?
COc1ccc(C(=O)CN2CCN(c3ccc(F)cc3)CC2)cc1	9%	4%	0%	1%	-7%	7
CCN(CC)S(=O)(=O)c1ccc2c(c1)N(CC(=O)N1CCN(c3cccc(C(F)(F)F)c3)CC1)C(=O)CO2	-32%	?	.	?	21µM*	.
CCc1ccccc1OCCOc1ccc(C)cc1OC	2%	14%	1%	?	29µM*	26
Cc1cc(NC(=O)CSc2nc(-c3ccco3)cc(C(F)(F)F)n2)n(-c2ccccc2)n1	-1%	-26%	0%	4.1µM*	4.1µM*	45
CCCCn1c(SCC(=O)Nc2nnc(CC)s2)nc2ccccc2c1=O	-9%	18%	3%	-3%	2%	-1
CCOC(=O)c1ccccc1NC(=O)c1cn(-c2ccc(C)c(C)c2)c(=O)c2ccccc12	1%	-16%	-2%	21µM*	?	?
O=C(NC(=S)Nc1ccc(N2CCCCC2)c(Cl)c1)c1ccc2c(c1)OCCO2	-26%	-15%	-3%	16µM*	21µM*	-7
CCCCc1c(-c2ccccc2OC)ncn1CCc1ccccc1	.	.	.	21µM*	?	0
Cc1ccc(C(=O)N2CCC(Cc3ccccc3)CC2)cc1[N+](=O)[O-]	1%	-13%	-3%	?	?	-30
COc1ccccc1N1CCN(S(=O)(=O)c2ccc(F)c(C(=O)Nc3ccc(Cl)cc3C(F)(F)F)c2)CC1	-20%	-6%	.	?	21µM*	.
